# PubChem BioAssay AID2796 (The Scripps Research Institute Molecular Screening Center, 2010)
# Screen size: about 320,000 compounds; about 8,000 (2.5%) were called active. This excerpt belongs to a sample that is enriched for actives. Values without a mark were called inactive. Cut-off read from the data, not from the text of the source: active = activation above about 47%; inactive = the rest.
# Molecular target: Aryl hydrocarbon receptor (Homo sapiens) (UniProt P35869)
# Assay: AHR activators, primary screen, cell-based, luminescence, luciferase reporter, human (AID 2796);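 note: 0% = vehicle wells and 100% = reference agonist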
# Settings: AHR-responsive luciferase reporter cells, at 5 µM, hits give high values
# Aryl hydrocarbon receptor (Homo sapiens), sequence (P35869 whole entry, looked up): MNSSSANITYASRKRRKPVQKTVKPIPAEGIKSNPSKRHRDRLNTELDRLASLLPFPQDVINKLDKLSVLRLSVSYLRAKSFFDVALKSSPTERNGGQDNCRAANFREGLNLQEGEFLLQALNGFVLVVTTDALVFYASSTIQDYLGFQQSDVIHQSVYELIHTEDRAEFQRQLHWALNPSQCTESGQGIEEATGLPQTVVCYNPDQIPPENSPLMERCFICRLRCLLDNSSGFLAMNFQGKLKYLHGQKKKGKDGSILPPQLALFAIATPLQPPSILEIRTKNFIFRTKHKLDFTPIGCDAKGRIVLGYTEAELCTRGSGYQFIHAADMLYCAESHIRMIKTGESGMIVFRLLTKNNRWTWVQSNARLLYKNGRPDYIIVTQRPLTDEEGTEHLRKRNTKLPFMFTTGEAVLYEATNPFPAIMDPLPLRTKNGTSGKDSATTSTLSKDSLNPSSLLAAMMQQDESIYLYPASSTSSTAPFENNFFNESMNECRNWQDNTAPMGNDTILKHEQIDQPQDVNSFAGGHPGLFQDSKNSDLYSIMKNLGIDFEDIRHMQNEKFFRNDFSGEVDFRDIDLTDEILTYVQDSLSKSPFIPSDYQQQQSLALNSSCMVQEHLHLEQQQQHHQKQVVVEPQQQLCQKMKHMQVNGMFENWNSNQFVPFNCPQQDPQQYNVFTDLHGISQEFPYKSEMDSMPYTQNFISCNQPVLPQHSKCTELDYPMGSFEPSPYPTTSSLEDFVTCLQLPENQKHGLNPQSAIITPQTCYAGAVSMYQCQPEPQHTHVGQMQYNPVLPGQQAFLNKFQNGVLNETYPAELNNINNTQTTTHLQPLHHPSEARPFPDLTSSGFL
row,Structure (SMILES),activation
1,COC(=O)c1[nH]c2cccc(C)c2c1NC(=O)CN1CCCc2ccccc21,26.4%
2,CN(CC(=O)NCc1ccncc1)S(=O)(=O)c1ccc(Br)cc1,5.25%
3,CCCCCOc1ccc(CSC2=NCCN2)cc1[N+](=O)[O-],6.95%
4,COc1ccc(N2CC(C(=O)NCCN3C(=O)S/C(=C\c4cccnc4)C3=O)CC2=O)c(OC)c1 (stereo not drawn),-0.14%
5,O=C(CCCN1C(=O)CSc2ncccc21)N1CCN(c2cccc(C(F)(F)F)c2)CC1,1.24%
6,CN(C)c1nc(NN)nc(Nc2ccc(F)cc2)n1,76.4% (active)
7,Cc1cccc(N2CCN(C(=O)/C=C/c3ccco3)CC2)c1C,2.32%
8,COC(=O)c1sccc1NC(=O)COc1ccc(Cl)cc1,3.07%
9,O=C(Nc1ccnc(-c2ccncc2)n1)c1cccs1,55.7% (active)
10,COc1ccc(C(=O)O)cc1S(=O)(=O)NC1CCN(Cc2ccccc2)CC1,-0.69%
11,CSCCC(NC(=O)COc1ccccc1)C(=O)N(C)CC(=O)Nc1ccc(C)cc1 (stereo not drawn),1.75%
12,COc1ccc(CCNC(=O)C(=O)NCC2CCNCC2)cc1OC,-0.68%
13,COC(=O)c1c(-c2cccs2)csc1NC(=O)CSc1ncnc2sc(C)c(C)c12,6.7%
14,CCOC(=O)c1ccc(NC(=O)Cc2cccs2)cc1,0.34%
15,c1ccc(-c2cc(-c3ccccc3)[nH]n2)cc1,65.1% (active)
16,N#Cc1nc(COc2ccc(-c3ccccc3)cc2)oc1NCc1cccnc1,-4.66%
17,O=C(OCC(=O)N1CCN(c2ccccc2)CC1)c1ccc([N+](=O)[O-])s1,0.3%
18,CCc1ccccc1N(CC(=O)NCC1CCCO1)C(=O)CCC(=O)Nc1nccs1 (stereo not drawn),-2.18%
19,Nc1nc(O)c(CC(=O)O)s1,1.52%
20,COc1ccccc1NC(=O)C1=C(C)NC(=O)NC1c1ccc(C)s1 (stereo not drawn),5.73%
21,CCOC(=O)N1CCN(Cc2nc3ccc([N+](=O)[O-])cc3c(=O)n2-c2cccc(OC)c2)CC1,32.6%
22,Cc1ccc(NC(=O)c2cc3ccccc3o2)cc1,25.5%
23,CCOC(=O)c1ccc(NC(=O)C2CC(=O)N(c3ccc4c(c3)OCCO4)C2)cc1 (stereo not drawn),-1.04%
24,CC(=O)N1CC(C)c2scc(C)[n+]2-c2ccccc21 (stereo not drawn),-2.51%

row,Structure (SMILES),activation
1,COc1ccc(NC(=O)c2ccco2)cc1NC(=O)c1ccc(C#N)cc1F,96.2% (active)
2,CCCCSc1nnc(-c2ccc(C)cc2)o1,-1.09%
3,CN(CC(=O)Nc1ccc(Cl)cc1)C(=O)c1ccc(COc2ccccc2)cc1,0.65%
4,Cc1cc([N+](=O)[O-])c(NC2CCCCC2)c([N+](=O)[O-])c1,-4%
5,CC1(C)CC(CC(=O)O)C(=O)O1 (stereo not drawn),-2.54%
6,COc1ccccc1-c1cc(C(=O)N2CCCCC2)no1,32.7%
7,COc1ccc(N2CCN(C(=O)Cn3cnc4sc(C)c(S(=O)(=O)N5CCOCC5)c4c3=O)CC2)cc1,-4.91%
8,COc1cccc2sc(Nc3nc(C)c(C(C)=O)s3)nc12,67.4% (active)
9,CC(=O)Nc1ccc(NC(=O)CSc2nnc(COc3ccccc3C)n2CC2CCCO2)cc1 (stereo not drawn),1.11%
10,CCOC(=O)N1CCN(C(=O)c2cc3c(-c4ccc(Cl)cc4)nn(C)c3s2)CC1,89.2% (active)
11,Cc1ccc(Cl)cc1NC(=O)C1CCN(S(C)(=O)=O)CC1,7.96%
12,CC(=O)c1cc2c(cc1N)OCO2,6.34%
13,CC1=NN(C(N)=S)C(=O)C1N=Nc1cc(Cl)ccc1Cl (stereo not drawn),11.5%
14,CCSc1nnc(-c2cc3c(s2)-c2ccccc2CC3)o1,62.1% (active)
15,Cc1ccc(NC(=O)NNC(=O)c2sccc2-n2cccc2)cc1,85.8% (active)
16,CC1=C(C(=O)OCc2ccccc2)C(c2ccco2)n2ncnc2N1 (stereo not drawn),1.22%
17,COc1ccc(NC(=O)COC(=O)c2n[nH]c3ccccc23)c(OC)c1,23.3%
18,c1ccc(-c2nccc(-c3ccc(-n4cnc5ccccc54)cc3)n2)nc1,-6.06%
19,COc1cccc(C(=O)Nc2cccnc2)c1OC,19.2%
20,CC(C)(C)Oc1ccccc1Nc1nc(NCCO)nc(N2CCCC2)n1,53.9% (active)
21,COc1ccc(NC(=O)C2COc3ccccc3O2)cc1 (stereo not drawn),1.18%
22,COC(=O)C1=C(C)N(C(C)c2ccccc2)C(=O)/C1=C\c1ccco1 (stereo not drawn),1.2%
23,COc1ccc(/C=C/c2noc(-c3ccccc3OC(C)=O)n2)cc1,2.04%
24,CCOC(=O)c1c(C)[nH]c(C(=O)COc2ccc3c(c2)OCO3)c1C,30.7%

row,Structure (SMILES),activation
1,CC(=O)Oc1ccc(C(=O)Nc2nccs2)cc1,1.87%
2,CCNC(=S)N(CCc1c(C)[nH]c2ccc(C)cc12)Cc1ccco1,59.4% (active)
3,COc1ccc2sc(-c3ccc(S(C)(=O)=O)cc3)c(C#Cc3cncn3C)c2c1,39.3%
4,CN1CCC(CN)(N2CCN(c3ccccc3)CC2)CC1,2.54%
5,CCOC(=O)N1CCC(NC(=O)CCc2cn(C)c3ccccc23)CC1,-3.32%
6,O=C(Nc1ccccc1)c1ccc2c(c1)OCCCO2,-1.81%
7,O=C(NNC(=O)c1ccc(Cl)nc1)c1ccc(Br)cc1,-2.45%
8,O=C(NC1CCCC1)C(c1c(F)cccc1Cl)N(C(=O)c1csnn1)C1CC1 (stereo not drawn),1.3%
9,CCn1c2ccccc2c2cc(NC(=S)N3CCOCC3)ccc21,46%
10,CC1CCCN(S(=O)(=O)c2ccc(N(C(=O)c3cnccn3)C(C(=O)NC3CCCCC3)c3cccs3)cc2)C1 (stereo not drawn),2.59%
11,Cc1ccc(NC(=O)c2cc([N+](=O)[O-])ccc2Cl)c(O)c1,49% (active)
12,NC(=O)c1c(NC(=O)CSc2nnc(-c3ccco3)n2N)sc2c1CCCC2,19.8%
13,Nc1c(NCCc2ccccc2)c2ccccc2oc1=O,67.9% (active)
14,O=C(Nc1ccc(Cl)cn1)c1cnn2cccnc12,129% (active)
15,Cc1cc2nc3n(c2cc1C)CC1CC(C(=O)NCCC(C)C)N(C)C31 (stereo not drawn),2.06%
16,CCCN(CC1CC1)C(=S)NC(=O)c1ccccc1Br,0.93%
17,COc1cc(OC)c(NS(=O)(=O)c2cn(C)cn2)cc1Cl,-0.48%
18,Clc1ccc(-c2nnc(SCc3nc4ccccc4s3)o2)cc1,18.2%
19,COc1ccc(-n2c(=S)[nH]c3sc4c(c3c2=O)CCc2ccccc2-4)cc1,8.98%
20,O=C(Nc1ccc(C(F)(F)F)cc1)c1cccc(-n2cnnn2)c1,102% (active)
21,O=C(COc1ccccc1)Nc1ccc(C(=O)N2CCCC2)cc1,-2.51%
22,Cc1cccc(CS(=O)(=O)c2ncc(Cl)c(C(=O)Nc3ccc(F)cc3)n2)c1,27.3%
23,CCc1ccc(CNC(=O)C2CCN(c3nnc(C)c4c(C)n(-c5ccc(C)cc5)nc34)CC2)cc1,1.85%
24,C=CCn1cc(C(=O)NCc2ccc(Cl)cc2)c(=O)c2cc(S(=O)(=O)N(CC)CC)ccc21,11.3%

row,Structure (SMILES),activation
1,N#CCSc1nc2ccc(N3CCOCC3)cc2c(=O)n1CCc1ccccc1,1.4%
2,O=C(Nc1ccc(NC(=O)c2cccs2)cn1)c1ccco1,-2.71%
3,COc1ccccc1CCNC(=O)CSc1nnc2ccc(-c3cccnc3)nn12,16.4%
4,COc1ccccc1CCNC(=O)CN1C(=O)NC2(CCCC2)C1=O,-2.06%
5,COc1ccc(Nc2oc(-c3ccccc3Cl)nc2C#N)cc1,-7.03%
6,CCOc1cc2[nH]c(=S)n(CCN3CCCCC3C)c(=O)c2cc1OCC (stereo not drawn),7.8%
7,S=c1[nH]nc(-c2cc(-c3ccsc3)n[nH]2)n1-c1ccccc1,84% (active)
8,CCOC(OCC)c1ccc(/C=C\c2nccc(N)n2)cc1,2.83%
9,Cc1nn(-c2ccccc2)c(NC(=O)c2cccs2)c(-c2ccc(Cl)cc2)c1=O,0.87%
10,COc1ccc2[nH]c(C(=O)Nc3ccccc3Cl)cc2c1,21%
11,NC(=O)C1CCN(C(=O)COc2ccc3c4c(c(=O)oc3c2)CCC4)CC1,-1.05%
12,COc1ccc(NC(=O)C(CC(C)C)NC(=O)C2CCC(C)CC2)cc1 (stereo not drawn),1.21%
13,CCOCCCNc1nc(-c2ccccc2)nc2ccccc12,13.5%
14,O=C(CCc1ccc(S(=O)(=O)N2CCOCC2)cc1)OCC(=O)c1ccc(Br)cc1,2.27%
15,Cc1cc(O)ccc1NC1=CC(=O)CC(C)(C)C1,15.2%
16,COc1ccc2oc(N)c(C=O)c(=O)c2c1,-1.38%
17,CCN1C(=O)/C(=C2\SC(N3CCCCC3)=NC2=O)c2ccccc21,22.2%
18,CCC(C)(C)NC(=O)/C=C/c1cc(OC)c(OC)c(S(=O)(=O)N2CCc3ccccc32)c1,5.39%
19,CN(C)Cc1c(C#N)c2ccccc2n1C,1.2%
20,CN(C)S(=O)(=O)Oc1ccccc1C(=O)Nc1ccccc1Cl,106% (active)
21,COc1ccc(C2Nc3ccccc3C(=O)N2c2ccc(F)cc2)cc1Cn1nnc2ccccc21 (stereo not drawn),4.17%
